High-throughput results (PubChem)
3T3 cytotox: Cytotoxic Profiling in NIH 3T3 Cell Line of Diverse Libraries Using Quantitative High-Throughput Screening. actives 4.3% (n = 94,000). Potency, µM (doses to about 96.7 µM), for inactives: top-dose activity change, negative = cytotoxicity, actives largely listed as inhibitors. NIH 3T3 viability, CellTiter-Glo ATP luminescence, 48-72 h; further: on the % scale 0 is the no-effect control and ±100 the full control effect; nearly all actives have a fitted effect of over 55% in size
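NIH 3T3 cells at 400 cells/well received 23 nL of compound by pintool and were incubated 48 or 72 h at 37 °C. Viability was read as ATP-coupled CellTiter-Glo luminescence.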
FLuc inh: Firefly luciferase inhibition profiling of diverse chemical library using quantitative high-throughput screening; purified P. pyralis luciferase, luminescence, biochemical; Potency, µM (series often up to 115 µM), most hits filed as inhibitors; actives 2.5% (n = 76,000); Luciferin 4-monooxygenase (Photinus pyralis), P08659; further: on the % scale 0 is the no-effect control and ±100 the full control effect; nearly all actives have a fitted effect of over 65% in size
Target sequence (P08659 whole entry, looked up): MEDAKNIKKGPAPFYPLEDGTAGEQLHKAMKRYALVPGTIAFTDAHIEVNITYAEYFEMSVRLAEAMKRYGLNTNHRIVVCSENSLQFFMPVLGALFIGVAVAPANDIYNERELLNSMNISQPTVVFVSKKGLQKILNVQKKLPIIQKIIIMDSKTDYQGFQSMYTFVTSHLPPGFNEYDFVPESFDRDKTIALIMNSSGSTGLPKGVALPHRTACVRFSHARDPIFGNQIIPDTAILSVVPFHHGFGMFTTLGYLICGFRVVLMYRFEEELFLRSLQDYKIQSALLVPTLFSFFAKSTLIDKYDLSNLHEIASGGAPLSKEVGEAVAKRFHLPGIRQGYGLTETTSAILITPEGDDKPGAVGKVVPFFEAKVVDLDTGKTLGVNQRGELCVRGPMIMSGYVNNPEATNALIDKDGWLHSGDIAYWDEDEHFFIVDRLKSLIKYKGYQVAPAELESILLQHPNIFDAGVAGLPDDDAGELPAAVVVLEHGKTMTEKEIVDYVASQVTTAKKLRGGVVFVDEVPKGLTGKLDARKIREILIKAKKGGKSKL
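Cell-free enzyme assay, 10nM P. pyralis luciferase, luciferin and ATP each at 10uM. Inhibition profiled over a 6-point titration, read as luminescence.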
HEK cytotox: Cytotoxic Profiling in HEK 293 Cell Line of Diverse Libraries Using Quantitative High-Throughput Screening; HEK 293 viability, ATP luminescence (CellTiter-Glo), 48-72 h; Potency, µM (top dose mostly 115 µM), for inactives: at the highest dose activity change, negative = cytotoxicity, usual class: inhibitors; actives 6.6% (n = 94,000); AID 1345083, 2018; further: on the % scale 0 is the no-effect control and ±100 the full control effect; nearly all actives have a fitted effect of over 60% in size
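HEK 293 cells at 250 cells/well were exposed to compounds by pintool transfer for 48 or 72 hr at 37 degree Celsius, 5% CO2. Viability was read as ATP-coupled luminescence with CellTiter-Glo after 10 min at room temperature.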
hNpr1 antagonist: Natriuretic polypeptide receptor (hNpr1) antagonism - Primary qHTS. actives 1.6% (n = 76,000). HEK293 hNpr1 GloSensor cGMP, ANP-stimulated luminescence. Atrial natriuretic peptide receptor 1 (Homo sapiens), P16066. AID 1347048, 2019. Potency, µM (top dose mostly 46.3 µM), inactives show top-dose activity change, negative = inhibition, usual class: inhibitors; calls by dose curve; further: on the % scale 0 is the no-effect control and ±100 the full control effect; nearly all actives have a fitted effect of over 60% in size
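Compound pre-incubated 30 min at room temperature on GloSensor-loaded HEK293 cells stably carrying hNpr1 and the pGS-40F cGMP biosensor. Stimulation uses hNppA at 0.1 nM final; luminescence is taken at baseline and 20 min post-agonist.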
Npr1 antag conf: Natriuretic polypeptide receptor (hNpr1) antagonism - Confirmation. HEK293 hNpr1 cGMP GloSensor luminescence, ANP-stimulated. actives 76% (n = 1,400). Potency, µM (top dose mostly 57.6 µM), inactives show at the highest dose activity change, negative = inhibition, usual class: inhibitors. AID 1347044, 2019. shares compounds with hNpr1 antagonist; calls by dose curve; further: nearly all actives have a fitted effect of over 70% in size
Npr2 selectivity: Natriuretic polypeptide receptor (hNpr2) antagonism - Subtype selectivity assay; HEK293 hNpr2 GloSensor cGMP luminescence, CNP-stimulated; AID 1347046, 2019; actives 67% (n = 1,400); Potency, µM (highest dose often 57.6 µM), for the others: top-dose activity change, negative = inhibition, hits mostly inhibitors; shares compounds with hNpr1 antagonist; calls by dose curve; further: nearly all actives have a fitted effect of over 70% in size
FLuc inh counter: Natriuretic polypeptide receptor (hNpr1) antagonism - Confirmation firefly luciferase (FLuc) inhibition counterscreen. shares compounds with hNpr1 antagonist. purified FLuc enzyme, luminescence, Km substrate. Potency, µM (doses to about 57.6 µM), without a hit: top-dose activity change, negative = inhibition, hits mostly inhibitors. actives 0.7% (n = 1,400). AID 1347047, 2019; further: 0% is about no effect
GloSensor ctrl: Natriuretic polypeptide receptor (hNpr1) antagonism - Counterscreen GloSensor control cell line. shares compounds with hNpr1 antagonist. HEK293 GloSensor cGMP, SNP-stimulated, luminescence. Potency, µM (top dose mostly 57.6 µM), for inactives: at the highest dose activity change, negative = inhibition, usual class: inhibitors. actives 69% (n = 1,400); calls by dose curve; further: on the % scale 0 is the no-effect control and ±100 the full control effect; nearly all actives have a fitted effect of over 70% in size
* = called active by the depositor; i = inactive; ? = inconclusive; . = no result shown; [ ] = dose if it differs, or a comment. Compounds with a hit are over-represented: about 11% of the library has one in this group of screens. Unless noted, the call rests on the fitted dose curve; in most records, active means well fitted curve in the direction sought with a large enough effect; inconclusive means small, poorly fitted or top-dose-only effect, or another doubt; inactive means no such curve, though single readings can be large; an effect the other way counts as inactive or inconclusive. Potency means the concentration at half of the fitted maximal effect.

SMILES	3T3 cytotox	FLuc inh	HEK cytotox	hNpr1 antagonist	Npr1 antag conf	Npr2 selectivity	FLuc inh counter	GloSensor ctrl
COCCC(=O)N[C@H]1CC[C@]2(C)CCC([C@H](C)C(=O)N3CCc4ccccc4C3)[C@H](O)[C@H]2[C@@H]1C (stereo partly specified)	-34.7%	i	-17.7%	-1.7%	.	.	.	.
O=C(CN1CCOCC1)N1C[C@@H](COCC2CC2)[C@H](c2ccccn2)C1	4.2%	i	-3.0%	-0.9%	.	.	.	.
COc1ccc(OC)c(CN2CCC3OCCN(Cc4ccccc4)C(=O)C3C2)c1 (stereo unspecified)	?	i	?	-6.8%[70.6 µM]	.	.	.	.
COc1ccc(-c2ccccc2C(=O)N2CCC(NC(=O)Cc3ccccc3)CC2)nn1	-11.0%	.	-3.8%	.	.	.	.	.
CC1=C(C(=O)OC(C)C)C(c2ccccc2Cl)N2C(CC(=O)NCC3CC3)=CSC2=N1 (stereo unspecified)	?	i	?	11.2µM*	?	21.7µM*	5.6%	?
CCn1cc(-c2ccc(Cl)cc2)cc1C(=O)NCCOC	-9.5%	i	-3.9%	-0.5%	.	.	.	.
O=C(N1CCC(n2cc(-c3nc(-c4ccccc4)no3)nn2)CC1)C1(c2ccccc2)CC1	?	i	31.6µM*	12.6µM*	24.3µM*	27.3µM*	-19.2%	24.3µM*
Cc1ccc(CN2CC(Oc3ccc(-c4noc(-c5cccnc5)n4)cc3)C2)o1	?	i	?	12.6µM*	19.3µM*	24.3µM*	?	21.7µM*
O=C(Nc1ccc(Cl)cc1Cl)c1ccc2cc[nH]c2n1	-5.8%	.	-8.8%	.	1.71µM*	2.7µM*	0.152µM*	2.41µM*
CN1CCN(C(=O)c2cc(-c3cccc(F)c3)nc3c2cnn3C)CC1	?	.	-8.7%	.	.	.	.	.
Cc1ccc(C2Cn3cnc(C(=O)N4CCC(C(=O)NCc5ccccc5C)CC4)c3CO2)cc1 (stereo unspecified)	2.0%	?	-1.9%	-2.6%	.	.	.	.
Cc1ccc(C(=O)N[C@H]2CO[C@H]3[C@@H]2OC[C@@H]3Nc2nccc(-c3ccc4c(c3)OCO4)n2)cc1	?	i	?	1.9%	.	.	.	.
O=C(NCc1ccccc1)c1nc2c(o1)CCN(Cc1ccc(F)cc1F)CC2	70.8µM*	i	100µM*	25.1µM*	39.6µM*	35.3µM*	1.1%[86.2 µM]	39.6µM*
COCCN1CC2(CCOC2)N(C2CCN(C(=O)Cc3ccccc3F)CC2)C1=O (stereo unspecified)	-27.1%	.	4.8%	.	.	.	.	.
CN1C[C@@H](NC(=O)Nc2ccc(Cl)cc2)C[C@H]1c1nc(-c2ccc(F)cc2)no1	?	i	31.6µM*	31.6µM*	12.5µM*	19.8µM*	1.4%[86.2 µM]	12.5µM*
O=C(NCc1ccc2c(c1)OCO2)c1nc(-c2cccc(C(F)(F)F)c2)c2ccccn12	-15.2%	i	?	?	-20.8%	-23.9%	3.0%	-0.3%
Cc1ccc(NC(=O)C2CCN(c3cc(C(F)(F)F)ncn3)CC2)cc1Cl	17.8µM*	i	?	10µM*	12.2µM*	19.3µM*	-1.4%	12.2µM*
COc1ccc(NC(=O)N2Cc3[nH]cnc3C[C@H]2c2nc(-c3ccc4ccccc4c3)no2)cc1	?	i	?	-4.8%	.	.	.	.
O=C(c1csc(N2CCN(c3ccccc3)CC2)n1)N1CCN(c2ccccn2)CC1	3.2%	i	-39.5%	12.6µM*	27.3µM*	24.3µM*	-0.2%	24.3µM*
Cc1ccccc1C(=O)N1CCN(c2cc(-c3ccc(Cl)cc3)[nH]n2)CC1	?	i	?	11.2µM*	19.3µM*	24.3µM*	-5.6%	17.2µM*
O=C1Nc2ccc(-c3cccc(C(F)(F)F)c3)cc2C(=O)N2CCN(C(=O)c3cccnc3)C[C@H]12	-18.8%	i	?	-4.3%	.	.	.	.
Cc1noc2c(-c3cn[nH]c3)cc(-c3cccc(C(F)(F)F)c3)nc12	25.1µM*	i	35.5µM*	?	?	-29.0%[86.2 µM]	-7.5%[86.2 µM]	-16.2%[86.2 µM]
CCOC(=O)[C@H]1[C@@H](O)C(=O)N(Cc2ccccc2)C12CCN(C(=O)c1cc(C)oc1C)CC2	?	.	-8.0%	.	.	.	.	.
COc1cccc(-c2cc(C3CCN(C(=O)c4ccccc4Br)CC3)[nH]n2)c1	?	i	28.2µM*	17.8µM*	24.3µM*	24.3µM*	0.0%	21.7µM*
CC(C)C(=O)N1CCC2(CC1)CC(N(Cc1ccc(F)cc1)C1CC1)CCO2 (stereo unspecified)	-24.0%	i	?	-24.4%	-19.0%	-15.7%	0.9%	-3.0%
Cc1cnc(C(=O)N2CCCC2c2nc(CCOCC3CCCC3)no2)cn1 (stereo unspecified)	-13.6%	i	-13.4%	?	-22.5%	-17.4%	-1.7%	-1.8%
COCCN1C(=O)CO[C@H]2CN(CCCc3ccccc3)C[C@H]21	?	i	?	14.1µM*	15.7µM*	19.8µM*	-2.1%[86.2 µM]	12.5µM*
O=C(Nc1ccc(Oc2ccccc2)cc1)N[C@H]1CO[C@H]2[C@@H]1OC[C@H]2OC(=O)Nc1cccc(C(F)(F)F)c1	-34.5%	i	-32.1%	-14.7%	.	.	.	.
COc1ccc(-c2noc(CC3CCN(C(=O)Cc4ccccc4Cl)CC3)n2)cc1	?	i	?	10µM*	17.2µM*	21.7µM*	0.8%	19.3µM*
O=C(Nc1ccc(F)cc1)c1cc2n(n1)CC(c1ccc(Br)cc1)OC2 (stereo unspecified)	?	i	?	11.2µM*	?	?	-0.4%	?
